These results are taken from PMC7822874, “Chemoprotective antimalarials identified through quantitative high-throughput screening of Plasmodium blood and liver stage parasites” (Scientific Reports, 2021).

The test has as its system P. berghei-ANKA-GFP-LucCON liver stage parasites in HepG2-A16-CD81EGFP cells. The conditions noted are these: 48 h.

Like-named read-outs stand apart in the source and are kept apart here.

As for `COc1ccc(OCCn2cc(C(=O)c3ccco3)c3ccccc32)cc1` [NCGC00101886], the “% viability” value (1 µM) is 1.363 and the “% viability” value (3 µM) is reported as 1.13. As to `COc1cccc(OCCn2cc(C(=O)c3ccco3)c3ccccc32)c1` [MLS000050800], under “3 µM”, the “% viability” value was 1.234.
